Bioassay records deposited in PubChem by several laboratories.
Pemphigus Ab inh: human desmoglein-3 autoantibody binding inhibition; DSG3-coupled beads, scFv-anti-DSG3-GFP binding, flow cytometry; active compounds read low; P32926; 310,000 tested, 0.48% active; binding (percent of control), % at 10 µM;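 active = binding more than 3 SD below its plate's average and above zero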;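 also: hits lower antibody fragment binding to DSG3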
MPTP block: inhibitors of mitochondrial permeability transition pore; isolated mouse mitochondria, Ca2+ swelling absorbance, 30 min; 360,000 tested, 1.4% active; inhibition, % at 10 µM; AID 602449;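 active = inhibition of 50% or more, scaled per plate between neutral and stimulator controls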;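 also: 0% = DMSO wells given calcium and 100% = 1 mM EGTA wells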
rCAG binder: r(CAG) repeat RNA binding; TO-PRO-1 dye displacement fluorescence; 370,000 tested, 1.3% active; inhibition, % at 3 µM;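 active = inhibition above the plate cutoff, the mean of all test compounds on that plate plus 3 SD, cut at about 35% in these data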;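 also: 0% = DMSO alone and 100% = 100 µM mitoxantrone as full dye displacement; higher means more dye released from RNA so lower well fluorescence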
proKLK7 act: activators of human kallikrein-7 zymogen. P49862. purified proKLK7, EDANS-DABCYL substrate fluorescence; 100% is mature enzyme control, 0% vehicle. activation, % at 7 µM. 370,000 tested, 0.9% active;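 active = activation above the mean of all tested compounds plus 3 SD, computed per campaign excluding outliers beyond control limits, cut at about 13% in these data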
ADAM10 inh: ADAM10 inhibition, QFRET primary screen | recombinant ADAM10, EDANS/DABCYL FRET peptide cleavage, 3 h | inhibition, % at 7 µM | 370,000 tested, 0.62% active;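 active = inhibition above a per-campaign cutoff equal to the mean of compounds falling between control-based bounds plus 3 SD, cut at about 20% in these data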;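 also: 0% = DMSO wells while the 100% control is not disclosed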
ADAM17 inh: ADAM17 inhibition, QFRET primary screen. P78536. recombinant ADAM17, EDANS/DABCYL FRET peptide cleavage. inhibition, % at 6.95 µM. 370,000 tested, 0.83% active. AID 720648;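 active = inhibition above the mean of compounds lying between control limits plus 3 SD, set per campaign, cut at about 8.5% in these data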;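 also: 0% = DMSO-only wells as the low control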
Target sequence (P78536 215-824 limits assumed): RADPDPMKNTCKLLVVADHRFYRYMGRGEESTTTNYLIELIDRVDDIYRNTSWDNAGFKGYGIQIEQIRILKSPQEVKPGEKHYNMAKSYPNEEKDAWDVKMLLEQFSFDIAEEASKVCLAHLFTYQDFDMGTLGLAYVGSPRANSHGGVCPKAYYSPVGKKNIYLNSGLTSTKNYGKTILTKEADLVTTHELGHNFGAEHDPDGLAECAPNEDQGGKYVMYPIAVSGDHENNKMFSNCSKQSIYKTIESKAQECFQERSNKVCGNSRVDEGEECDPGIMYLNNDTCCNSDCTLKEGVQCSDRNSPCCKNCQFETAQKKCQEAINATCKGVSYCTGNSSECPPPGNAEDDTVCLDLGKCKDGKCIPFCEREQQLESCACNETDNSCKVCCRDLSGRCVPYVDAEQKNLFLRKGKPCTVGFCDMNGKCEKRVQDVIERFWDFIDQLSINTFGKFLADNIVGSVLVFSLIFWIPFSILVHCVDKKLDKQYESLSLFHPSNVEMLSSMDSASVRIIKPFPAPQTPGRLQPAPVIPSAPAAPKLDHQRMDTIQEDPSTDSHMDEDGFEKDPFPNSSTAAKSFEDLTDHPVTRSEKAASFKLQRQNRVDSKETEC
Rh123 counter: mitochondrial membrane potential, counter-screen | inhibition, % at 10 µM | 5,000 tested, 78% active | isolated mitochondria, Rhodamine 123 fluorescence | shares compounds with MPTP block; in the data active = inhibition above about 22%;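 also: 0% = DMSO vehicle and 100% = positive control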
MPTP swell DR: dose response confirmation of mitochondrial permeability transition pore inhibitors. shares compounds with MPTP block. isolated mitochondria swelling, absorbance. IC50, µM. 780 tested, 58% active. AID 651561; in the data active = IC50 below about 20 µM
MPTP cs DR: active in counter-screen for permeability transition pore inhibitors; shares compounds with MPTP block; isolated mitochondria counterscreen, fluorescence read-out; IC50, µM; 780 tested, 49% active; AID 651564; in the data active = IC50 below about 80 µM
Active calls of the source: *. Rows were chosen to be rich in hits. Some 4.7% of all compounds tested hit in one or more screens of this group.

`COc1ccccc1CNc1nc(NCc2ccc(C)cc2C)c2sccc2n1` gave MPTP block 67* and Rh123 counter 102*.
CCCCN(C)C(=O)C1CCN(S(=O)(=O)c2ccc3[nH]c(=O)oc3c2)CC1 was read as rCAG binder 8, proKLK7 act 0, ADAM10 inh -1 and ADAM17 inh -3.
Cc1cccn2c(=O)c3cc(C(=O)NC4CCCCC4C)n(C)c3nc12 (centres undefined) was read as Pemphigus Ab inh 101, MPTP block -1, rCAG binder 0, proKLK7 act -4, ADAM10 inh -195 and ADAM17 inh -65.
`COc1ccc(-c2noc(CCC(=O)NCCCN3CCN(c4ccccc4F)CC3)n2)cc1` gave Pemphigus Ab inh 86, MPTP block 55*, rCAG binder -6, proKLK7 act 0, ADAM10 inh -5, ADAM17 inh -5, Rh123 counter 13, MPTP swell DR 8.8* and MPTP cs DR 20*.
For Cc1cc(C)nc(/N=C(\N)Nc2ccc(CC(=O)OC(C)C)cc2)n1 the results were Pemphigus Ab inh 117, MPTP block 50*, rCAG binder 16, proKLK7 act 0, ADAM10 inh -1, ADAM17 inh -3 and Rh123 counter 59*.
Screening Cc1ccc(-c2noc(CCC(=O)NC3CCN(Cc4ccccc4)CC3)n2)cc1 returned Pemphigus Ab inh 101, MPTP block 72*, rCAG binder -9, proKLK7 act 0, ADAM10 inh 4, ADAM17 inh -7, Rh123 counter 5, MPTP swell DR inactive and MPTP cs DR 34*.
CCCCCCNCC(=O)N1CCC(Cc2ccccc2)CC1 was read as Pemphigus Ab inh 105, MPTP block 86*, rCAG binder 0, proKLK7 act 0, ADAM10 inh 0, ADAM17 inh 5, Rh123 counter -3, MPTP swell DR 11* and MPTP cs DR 45*.
Screening Cc1cc(Nc2c(C)n(C)n(-c3ccccc3)c2=O)n2c(nc3ccccc32)c1C#N returned Pemphigus Ab inh 122, MPTP block 0, rCAG binder 10, proKLK7 act 0, ADAM10 inh -19 and ADAM17 inh -8.
CC(=O)c1c(C)[nH]c(C(=O)Nc2cccc(C(F)(F)F)c2)c1C was read as MPTP block 70*, rCAG binder 6, proKLK7 act 0, ADAM10 inh 8, ADAM17 inh 3 and Rh123 counter 86*.
Screening Cc1cc(C)cc(NC(=O)NC2CCN(S(=O)(=O)c3ccc(F)cc3)CC2)c1 returned rCAG binder 2, proKLK7 act 0, ADAM10 inh 2 and ADAM17 inh 1.
For O=C(C=Cc1ccccc1O)c1ccccc1O the results were Pemphigus Ab inh 91, MPTP block 72*, rCAG binder 4, proKLK7 act 0, ADAM10 inh 5, ADAM17 inh -3 and Rh123 counter 89*.
`COc1ccc(NC(=S)NC(NC(=O)/C=C/c2ccccc2)C(Cl)(Cl)Cl)cc1` (centres undefined) gave Pemphigus Ab inh 96, MPTP block 96*, rCAG binder 14, proKLK7 act 0, ADAM10 inh -1, ADAM17 inh -2 and Rh123 counter 65*.
For Cc1ccc(NC(=S)Nc2ccc(C(C)C)cc2)cc1S(=O)(=O)N1CCCCCC1 the results were Pemphigus Ab inh 99, MPTP block 103*, rCAG binder 14, proKLK7 act 0, ADAM10 inh 12, ADAM17 inh 4 and Rh123 counter 78*.
COc1ccccc1N1CCN(C(=O)c2ccc3ncsc3c2)CC1 was read as Pemphigus Ab inh 106, MPTP block 2, rCAG binder 2, proKLK7 act 0, ADAM10 inh -11 and ADAM17 inh -3.
`CC1(C(=O)Nc2ccc3nc[nH]c3c2)CCN1C(=O)C/C=C/c1ccccc1` (centres undefined) gave MPTP block 0, rCAG binder 5, proKLK7 act 1, ADAM10 inh -2 and ADAM17 inh -3.
For Cc1nn(CCCC(=O)NCCc2ccccc2)c(C)c1[N+](=O)[O-] the results were Pemphigus Ab inh 100, MPTP block 1, rCAG binder -4, proKLK7 act 1, ADAM10 inh -2 and ADAM17 inh -2.
For Cc1ccc(-n2cc3c(-c4cccc(Br)c4)nnc(C)c3n2)cc1 the results were Pemphigus Ab inh 100, MPTP block 54*, rCAG binder 12, proKLK7 act 0, ADAM10 inh 8, ADAM17 inh 7, Rh123 counter 2, MPTP swell DR inactive and MPTP cs DR 29*.
`CCN1CCN(c2nc(N)c([N+](=O)[O-])c(Nc3ccc(C)c(C)c3)n2)CC1` gave Pemphigus Ab inh 102, MPTP block 81*, rCAG binder 1, proKLK7 act 0, ADAM10 inh 3, ADAM17 inh 0, Rh123 counter -2, MPTP swell DR inactive and MPTP cs DR 77*.
O=C(/C=C/c1cccs1)Nc1ccc([N+](=O)[O-])cc1 was read as Pemphigus Ab inh 98, MPTP block 81*, rCAG binder 10, proKLK7 act 0, ADAM10 inh 16, ADAM17 inh 9 and Rh123 counter 74*.
`Cc1ccc2c(CN3CCN(Cc4ccc5c(c4)OCO5)CC3)cc(=O)oc2c1C` gave Pemphigus Ab inh 101, MPTP block 1, rCAG binder -6, proKLK7 act 1, ADAM10 inh -3 and ADAM17 inh -2.
For COc1ccccc1C1CCN(c2cc(O)ccc2[N+](=O)[O-])CC1 the results were MPTP block 86*, rCAG binder 18, proKLK7 act 0, ADAM10 inh 13, ADAM17 inh 2 and Rh123 counter 78*.
CC(C)c1cc(C(C)C)c(S(=O)(=O)N2CCCC(C(=O)NCc3cccs3)C2)c(C(C)C)c1 (centres undefined) was read as rCAG binder 5, proKLK7 act 0, ADAM10 inh 3 and ADAM17 inh 1.
For COC(=O)C1=C(C)N(C)C(=NCc2ccccc2C(F)(F)F)NC1c1ccc(C(F)(F)F)cc1 (centres undefined) the results were rCAG binder 3, proKLK7 act 0, ADAM10 inh 3 and ADAM17 inh -2.
`CN(C)CCCNc1ncnc2c1c(-c1ccccc1)cn2-c1ccccc1` gave Pemphigus Ab inh 102, MPTP block 59*, rCAG binder 5, proKLK7 act 0, ADAM10 inh -5, ADAM17 inh -1, Rh123 counter -6, MPTP swell DR inactive and MPTP cs DR >80.
